# Screens (PubChem)
# In the library only some 7.2% were active in any assay of this set; here they are far more common.
# MARV entry inh – Marburg virus entry inhibition. Marburg virus pseudotyped entry inhibition, cell reporter. Potency, µM (top dose mostly 37.8 µM), inactives show at the top dose activity change, negative = inhibition, most hits filed as inhibitors. AID 540276. actives 1.8% (n = 300,000); calls by dose curve; tested in HEK293 cells
# HCV inhibitor – inhibitors of hepatitis C virus infection; actives 3.4% (n = 340,000); Huh7.5.1 HCVcc-Cre infection, luciferase reporter, 44 h; Potency, µM (doses to about 41.8 µM), without a hit: top-dose activity change, negative = inhibition, hits mostly inhibitors
#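 Cells seeded at 1,000/well and cultured 4 h, then compounds added followed by HCVcc-Cre virus (~0.5 moi). After 44 h further culture, luciferase substrate was added, plates held 15 min at room temperature, and luminescence read for 15 sec.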
# FMDV antiviral – blocks foot and mouth disease virus. FMDV antiviral cell-based qHTS. Potency, µM (series often up to 57.9 µM), without a hit: top-dose activity change, negative = inhibition, most hits filed as inhibitors. actives 1.2% (n = 410,000). AID 1159524; calls by dose curve; tested in HEK293T cells; note: read-out not given here; nearly all actives have a fitted effect of over 45% in size
# RE007 growth inh – less growth of the S. pombe RE007 Vpr strain. S. pombe RE007 Vpr strain, BacTiter-Glo ATP luminescence, 24 h. Potency, µM (series often up to 92.2 µM), without a hit: at the top dose activity change, negative = less growth, hits mostly inhibitors. actives 0.21% (n = 360,000); active = well fitted falling curve with a large enough effect; inconclusive = small, poorly fitted or top-dose-only effect; inactive = no such curve, though single readings can be large or run the other way; note: nearly all actives have a fitted effect of over 50% in size
#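 Fission yeast strain RE007, carrying one chromosomally integrated HIV-1 vpr copy, was seeded at OD 0.01 in PMG+AL medium with 23 nL pinned compound. After 24 h at 30 °C and 99% humidity, viability was read by BacTiter-Glo luminescence.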
# LASV entry inh – inhibitors of Lassa virus binding or cell entry | Lassa virus pseudotype entry inhibition, cell reporter | Potency, µM (titrated, usually from 37.9 µM), for inactives: at the top dose activity change, negative = inhibition, usual class: inhibitors | actives 1.2% (n = 300,000) | AID 540256; calls by dose curve; tested in HEK293 cells; note: nearly all actives have a fitted effect of over 50% in size
# Sm TGR block – S. mansoni TGR enzyme inhibition; Q962Y6; purified TGR, DTNB reduction, TNB absorbance 405 nm; AID 485364; actives 3% (n = 360,000); Potency, µM (highest dose often 114 µM), without a hit: top-dose activity change, negative = inhibition, most hits filed as inhibitors; note: nearly all actives have a fitted effect of over 60% in size
#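 TGR 20 nM + NADPH 100 uM (dispensed conc.), cpd preinc 15 min RT; start with NADPH (500 uM addition) then DTNB (15 mM addition). Kinetic TNB absorbance, 405 nm filter. Four-parameter Hill fit across titration.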
# An asterisk follows results filed as active; ? = inconclusive; nt = no result given; [ ] = dose if it differs, or a comment. Unless noted, calls come from the whole dose curve; as a rule, active = well fitted curve in the direction sought with a large enough effect; inconclusive = small, poorly fitted or top-dose-only effect, or another doubt; inactive = no such curve, though single readings can be large; an effect the other way counts as inactive or inconclusive. % is set by controls: 0 for no effect and ±100 for the full control effect; potency is the fitted concentration of half-maximal effect.
SMILES,MARV entry inh,HCV inhibitor,FMDV antiviral,RE007 growth inh,LASV entry inh,Sm TGR block
COc1ccc(NC(=O)/C(Cl)=C(/Cl)S(=O)(=O)Cc2ccccc2)cn1,?,3.55µM*,20µM*,?,22.4µM*,10µM*
COc1cccc(OC)c1NC(=O)Cn1nc(-c2ccc3c(c2)OCCO3)ccc1=O,0.2%[46.1 µM],7.1%,-3.5%,-1.3%,nt,0.4%
COc1ccc2c(c1)-c1nc(/N=C/c3ccc(O)cc3)sc1CC2,3.2%,?,9.7%,-8.2%,?,-0.9%
Cc1cccnc1NC(=O)c1ccccc1-c1ccccc1C(=O)Nc1ncccc1C,3.7%,10.7%,-3.6%,11.5%,7.31µM*,-4.0%
COc1ccccc1NS(=O)(=O)c1cc(NC(=O)Nc2ccccc2)ccc1N1CCCCC1,?,?,50.8%,8.7%,?,-6.7%
CCn1c(C)cc(C(=O)CN2C(=O)c3ccccc3S2(=O)=O)c1C,?,-17.9%,?,5.5%,1.41µM*,-7.6%
Cc1cc(C(=O)NCc2ccc(C(=O)O)o2)c(C)o1,2.7%,12.1%,-11.3%,7.9%,-3.5%,-2.7%
CCN(CC)CCCn1c(C)cc2c(c1=O)[C@H](c1ccc(OC)c(OC)c1OC)C(C#N)=C(N)O2,8.9%,nt,nt,nt,nt,nt
Cn1cnc([N+](=O)[O-])c1Oc1cccc(O)c1,-4.4%,-2.9%,39.8µM*,-16.0%,-20.7%,31.6µM*
O=c1oc2ccccc2cc1-c1nc2c(s1)CCCC2,?,-18.2%,-25.3%,-3.9%,2.91µM*,0.0%
COc1ccc(C(=O)/C=C2/C(=O)Nc3ccccc32)c(OC)c1,?,?,?,6.1%,?,-12.0%
COc1ccc(/C=C/c2cc(OC)c(OC)cc2CC[N+](C)(C)C)cc1,nt,nt,-12.9%,nt,nt,nt
O=C(O)C1Cc2c([nH]c3ccccc23)C(c2coc3ccccc3c2=O)N1 (configuration not stated),nt,nt,1.3%,nt,nt,nt
COc1ccc(S[C@@H]2C[C@@H](C(=O)Nc3ccc4nccnc4c3)N(C3Cc4ccccc4C3)C2)cc1,nt,nt,10.0%,nt,nt,nt
CCOc1ccccc1NC(=O)COc1coc(CN2CCCc3ccccc32)cc1=O,?,12.6µM*,?,6.6%,-16.2%,-19.9%
O=C(c1cc(-c2ccc(Cl)cc2Cl)on1)N1CCCC1,?,-5.2%,-42.5%,-10.6%,3.55µM*,1.3%
CCOc1ccc2oc(C(=O)OCC(=O)NCC3CCCO3)c(C)c2c1 (configuration not stated),5.2%,?,0.3%,0.4%,11.2µM*,-14.6%
Cc1ccc(CN2CCC(CNC(=O)Nc3cccc(C)c3C)C2)cc1 (configuration not stated),?,nt,-16.8%,nt,-21.3%[46.1 µM],8.4%
Cc1cccc(C(=O)Nc2nnc(S(=O)(=O)N(C)Cc3ccc(Cl)cc3)s2)c1,nt,nt,-13.9%,nt,26.0%[46.1 µM],0.2%
O=C(CSc1ccc(-c2ccco2)nn1)NC1CCCC1,1.9%[46.1 µM],1.0%,-2.7%,22.0%,-4.7%,17.8µM*
Cc1ccc(C(C)C)c(OCC(=O)NC(=S)Nc2ccccc2N2CCOCC2)c1,-14.4%,nt,-18.9%,-20.9%,-26.2%,-23.7%
CCOC(=O)c1ccccc1NC(=O)Cn1c(=O)n(-c2cccc(C)c2)c(=O)c2c1c1cc(C)ccc1n2C,10.0%[46.1 µM],nt,-14.2%,nt,?,3.3%
Cc1ccc(OC(F)F)c(NC(=O)Nc2cccc(C(F)(F)F)c2)c1,?,10µM*,?,-0.4%,?,0.3%
CC(C)C[C@H]1CN(CCCC[C@H]2CNC(=O)C(=O)N2CCC2CCCCC2)C(=O)C(=O)N1CCC1CCCCC1,nt,nt,35.5µM*,9.9%,nt,nt
COc1ccc(C(=O)c2oc3ccccc3c2NC(=O)COc2ccccc2)cc1,nt,nt,0.0%,nt,3.5%[46.1 µM],59.6%
SMILES,MARV entry inh,HCV inhibitor,FMDV antiviral,RE007 growth inh,LASV entry inh,Sm TGR block
CNC(=O)c1sc(N2N=C3/C(=C/c4ccccc4)CCCC3C2c2ccccc2)nc1C (configuration not stated),?,10µM*,?,-1.2%,?,-10.6%
Oc1cc(-c2nc3ccccc3s2)cc2c1OCCN(Cc1cccn1-c1ncccn1)C2,nt,nt,36.5%,nt,nt,nt
O=C(CSc1nnc(-c2ccc(O)cc2)n1Cc1ccco1)c1ccccc1,-2.9%,-3.8%,-18.1%,3.4%,-16.5%,44.7µM*
c1ccc(CCSc2ncnc3nc[nH]c23)cc1,?,12.6µM*,23.8%,0.7%,-25.6%,2.5%
COC(=O)c1ccc(C(=O)OC)c(NC(=O)CN2CCN(c3ccccc3)CC2)c1,9.2µM*,-22.3%,-12.8%,10.1%,?,-17.1%
CCOC(=O)n1c(=O)n(Cc2ccccc2)c2ccccc21,4.2%,23.9%,-10.6%,40.0%,-14.9%,2.2%
O=C(NCCc1ccc(O)cc1)c1ccc(Cl)cc1,15.1%,0.2%,51.0%,-0.4%,-3.3%,8.2%
CC(C)(C)CC(=O)Nc1ccccc1N1CCN(c2ccc(F)cc2)CC1,7.94µM*,0.4%,?,-4.2%,?,1.1%
Cc1c(Cl)cccc1-c1ccc(CNCCSc2nnnn2-c2ccccc2)o1,-2.2%[46.1 µM],nt,?,nt,5.3%[46.1 µM],?
Cc1ccccc1-n1ncc2c(SCC(=O)NCc3cccs3)ncnc21,?,22.4µM*,0.0%,10.2%,?,1.9%
C/C(=C\c1ccc2c(c1)OCO2)C1Nc2cccc3cccc(c23)N1,nt,nt,6.9%,nt,nt,20µM*
CCCOc1ccc(C(=O)Nc2ccc(NC(=O)c3ccccc3)c(Br)c2)cc1,nt,nt,-6.4%,nt,-0.7%[46.1 µM],3.1%
Cc1ccsc1/C=C/C1=Cc2c(sc(NC(=O)CSc3n[nH]c(N)n3)c2C#N)C(C)(C)C1,?,11.2µM*,?,-8.6%,?,?
CCC(=O)Nc1cccc(C2=NOC3(C2)C[C@@H](C(N)=O)N(C(=O)C(c2ccccc2)c2ccccc2)C3)c1 (some centres not stated),nt,?,-10.5%,4.6%,nt,-2.5%
COc1ccc([N+](=O)[O-])c(S(=O)(=O)c2ccc(Cl)cc2)n1,4.47µM*,?,12.6µM*,12.6µM*,?,?
CC(C)C(CCNC1CCN(C)CC1)c1ccc(Cl)cc1 (configuration not stated),nt,1.41µM*,0.0%,17.8%,nt,-17.1%
Cc1ccc2c(c1)[C@@H]1CN(C)CC[C@@H]1N2S(=O)(=O)c1ccc([N+](=O)[O-])cc1,?,9.3%,-13.4%,-1.1%,-24.6%,-5.0%
O=C(O)C1=C(O)CCCC1,1.6%,nt,nt,nt,nt,nt
CC(CCN1CCCCc2nc(C)c(C)cc21)=NO[C@@H](C)CN1CCCCc2nc(C)c(C)cc21,5.6%[14.2 µM],nt,nt,nt,?,nt
COc1ccccc1-c1ccnc(-n2ncc(C(=O)NCC3(N4CCOCC4)CCCC3)c2C)n1,nt,nt,-3.0%,nt,nt,nt
COc1ccccc1NC(=O)CCn1nc(-c2ccccc2)c2ccccc2c1=O,?,nt,-8.5%,nt,-0.9%[46.1 µM],-5.5%
O=C(N/N=C/c1cc(Cl)cc([N+](=O)[O-])c1O)NC12CC3CC(CC(C3)C1)C2,?,24.6%,22.4µM*,-6.3%,11.3%,-24.4%
